Experimental findings from PubChem BioAssay (NCI) are described below.

SMILES strings stand for the structures. This is part of a sample that, as a whole, favours compounds with a hit. Of some 83,000 tested, about 20% had one in any assay.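 In brief: 96-well plates, 48 h treatment, single concentration, percent growth endpoint.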 The source made the active and inactive calls. Rule for the calls: active = growth percent below 10; inactive = the rest.

The test system of the first assay is SK-OV-3 ovarian. The assay can be described thus: NCI-60 one-dose screen, 48 h (100 = growth as untreated, 0 = no growth, -100 = all killed). The conditions noted are these: 10 µM unless noted.
Take `COc1ccc(/C=C\c2nc3ccccc3s2)cc1OP(=O)(O)O`: the growth was 84.2% (inactive).
As to `Cn1c2c(Cl)c(Cl)ccc2c2cc(N)[nH]c(=O)c21`, the growth was 92.2% (inactive).
The same measure, in the same setting: with `O=C1Nc2c(ccc(Cl)c2Cl)/C1=C/c1ccccn1` the figure was 94% (inactive).
For `O=C(N/N=C/c1ccc(O)c(O)c1)c1sc2ccccc2c1Cl`, the growth is 75.7% (inactive).
The same measure, in the same setting: with `COc1ccccc1C(C[N+](=O)[O-])c1c(-c2ccccc2)[nH]c2cc(C)ccc12` (stereo unspecified) the figure was 88.6% (inactive); with `O=C1/C(=C/c2ccc(O)cc2)COc2ccc(-c3ccccc3)cc21`, 107% (inactive).
For `Cc1cc2cc3cc(C)c(N)cc3[n+](C)c2cc1N`, the growth was 26% (inactive).
For the compound `c1ccc(Cn2nc3c(c2-c2ccccc2)-c2oncc2CC3)cc1`, the growth was 115% (inactive).
Same read-out and setting: with `COc1ccc(-c2cnc(N)nc2-c2ccc(OC)cc2O)cc1` the figure was 103% (inactive).
Consider `COc1cccc(/C=C2\COc3ccc(-c4ccccc4)cc3C2=O)c1`, for which the growth is 74.3% (inactive).
For `c1ccc(-c2nn(-c3ccccc3)[n+](-c3ccccc3-c3ccccc3)n2)cc1`, the growth is 36.5% (inactive).
On the same count and under the same terms, with `CCOC(=O)c1c(C)nc2c(c1N)C(=O)C(=O)N2Cc1ccc(C(F)(F)F)cc1` the figure was 82.9% (inactive); with `COc1cc2nc(-c3ccc(C(F)(F)F)cc3)cc(OCCN3CCC(O)CC3)c2cc1OC`, 85.4% (inactive).
Regarding `NC(=O)c1cccc(-n2ccc3cc(NC(=O)Nc4cc(C(F)(F)F)cc(C(F)(F)F)c4)ccc32)n1`, the growth is 73.7% (inactive).
For the compound `COc1nccnn1`, the growth is 110% (inactive).
With `Cc1ccc(S(=O)(=O)Nc2ccc(Cl)cc2)cc1`, the growth was 112% (inactive).
In the case of `COc1cc2c(cc1[N+](=O)[O-])-c1ccc([N+](=O)[O-])cc1/C2=N\O`, the growth is 96.4% (inactive).
With `O=C(Nc1nc2ccc(C(=O)N3CCN(c4ccc(Cl)c(Cl)c4)CC3)cc2s1)c1ccc(NCCc2ccccc2)c([N+](=O)[O-])c1`, the growth was 107% (inactive).
On to `Cc1c(C2=CCCCC2)c2ccccn2c1C(=O)c1cccc(S(=O)(=O)N2CCOCC2)c1`, for which the growth is 92.6% (inactive).
Take `CC(C)CN(C(=O)c1ccc(Cl)cc1)c1c(N)n(CC(C)C)c(=O)[nH]c1=O`: the growth is 26.8% (inactive).
For `O=C1Nc2ccccc2/C1=C\c1cccc(/C=C2/C(=O)Nc3ccccc32)n1`, the growth is -88.6% (active).
As to `NC(=O)c1ccc[n+](CC(=O)N2CCN(c3cc4c(cc3F)c(=O)c(C(=O)O)cn4C3CC3)CC2)c1`, the growth is 117% (inactive).
For the compound `CCN(CCNc1cc(OC)cc2cccnc12)CCc1ccccc1`, the growth is 74.6% (inactive).
On the same count and under the same terms, with `COc1ccc(/C(=C\c2ccccc2)C(=O)O)cc1OC` the figure was 105% (inactive); with `NC(=S)N/N=C(/c1ccccc1)c1ccccc1N`, 108% (inactive); with `COc1ccc(/C=N/NC(=O)c2cccc3cc[nH]c23)cc1O`, 26.1% (inactive).
Regarding `Nc1nnc2cc(Cl)ccc2n1`, the growth is 96.5% (inactive).
`CC(=O)Nc1ccc(S(=O)(=O)NC2CCCCC2)cc1`: the growth is 97.3% (inactive).
For the compound `CC1=CC2(C)/C=C(C)/C=C\CC(O)/C=C3/C=CC(=C4C(=O)OC2(CC1C)C4=O)OC3` (stereo unspecified), the growth was 94.6% (inactive).
Regarding `CN1CCN(Cc2ccc(NC(=O)c3cncc(C#Cc4cnccc4C(F)(F)F)c3)cc2C(F)(F)F)CC1`, the growth was 89% (inactive).
With `CC[C@@]12C=CCN3CC[C@]4(c5cc(NC(=O)COc6cc(OCC(=O)Nc7cc8c(cc7OC)N(C)[C@H]7[C@@](O)(C(=O)OC)[C@H](OC(C)=O)[C@]9(CC)C=CCN%10CC[C@]87[C@@H]%109)cc7oc(-c8ccccc8)cc(=O)c67)c(OC)cc5N(C)[C@@H]4[C@](O)(C(=O)OC)[C@H]1OC(C)=O)[C@H]32`, the growth was 23.5% (inactive).
On to `Cc1n[nH]c(C)c1-c1c(C)n[nH]c1C`, for which the growth was 46.8% (inactive).
Same read-out and setting: with `Cc1ccc(-c2csc(/N=C3\C(=O)Nc4ccccc43)n2)cc1` the figure was 32.4% (inactive).

The next assay relates to IGROV1 ovarian. Described as above. Conditions: 10 µM unless noted.
Turning to `COc1ccc(/C=C\c2nc3ccccc3s2)cc1OP(=O)(O)O`, the growth is 37.9% (inactive).
Take `Cn1c2c(Cl)c(Cl)ccc2c2cc(N)[nH]c(=O)c21`: the growth is 54.7% (inactive).
As to `O=C1Nc2c(ccc(Cl)c2Cl)/C1=C/c1ccccn1`, the growth was 73.1% (inactive).
Still for that read-out and setting: with `O=C(N/N=C/c1ccc(O)c(O)c1)c1sc2ccccc2c1Cl` the figure was 64.1% (inactive); with `COc1ccccc1C(C[N+](=O)[O-])c1c(-c2ccccc2)[nH]c2cc(C)ccc12` (stereo unspecified), 53.6% (inactive).
Consider `O=C1/C(=C/c2ccc(O)cc2)COc2ccc(-c3ccccc3)cc21`, for which the growth was 51.6% (inactive).
Same read-out and setting: with `Cc1cc2cc3cc(C)c(N)cc3[n+](C)c2cc1N` the figure was 16.1% (inactive); with `c1ccc(Cn2nc3c(c2-c2ccccc2)-c2oncc2CC3)cc1`, 110% (inactive); with `COc1cccc(/C=C2\COc3ccc(-c4ccccc4)cc3C2=O)c1`, 4.34% (active).
For the compound `c1ccc(-c2nn(-c3ccccc3)[n+](-c3ccccc3-c3ccccc3)n2)cc1`, the growth was 30.9% (inactive).
On to `CCOC(=O)c1c(C)nc2c(c1N)C(=O)C(=O)N2Cc1ccc(C(F)(F)F)cc1`, for which the growth is 62.5% (inactive).
Consider `NC(=O)c1cccc(-n2ccc3cc(NC(=O)Nc4cc(C(F)(F)F)cc(C(F)(F)F)c4)ccc32)n1`, for which the growth was 29.8% (inactive).
With `CN1CCN(CC#CCNC(=O)[C@]23CCC(C)(C)C[C@H]2C2=CC[C@@H]4[C@@]5(C)Cc6c([nH]c7ccccc67)C(C)(C)[C@@H]5CC[C@@]4(C)[C@]2(C)CC3)CC1`, the growth is 81.3% (inactive).
As for `COc1nccnn1`, the growth is 118% (inactive).
`Cc1ccc(S(=O)(=O)Nc2ccc(Cl)cc2)cc1`: the growth was 98.9% (inactive).
On the same count and under the same terms, with `COc1cc2c(cc1[N+](=O)[O-])-c1ccc([N+](=O)[O-])cc1/C2=N\O` the figure was 97.3% (inactive); with `O=C(Nc1nc2ccc(C(=O)N3CCN(c4ccc(Cl)c(Cl)c4)CC3)cc2s1)c1ccc(NCCc2ccccc2)c([N+](=O)[O-])c1`, 82% (inactive); with `Cc1c(C2=CCCCC2)c2ccccn2c1C(=O)c1cccc(S(=O)(=O)N2CCOCC2)c1`, 75.7% (inactive).
The same measure, in the same setting: with `O=C1Nc2ccccc2/C1=C\c1cccc(/C=C2/C(=O)Nc3ccccc32)n1` the figure was -66.8% (active); with `NC(=O)c1ccc[n+](CC(=O)N2CCN(c3cc4c(cc3F)c(=O)c(C(=O)O)cn4C3CC3)CC2)c1`, 99.4% (inactive); with `CCN(CCNc1cc(OC)cc2cccnc12)CCc1ccccc1`, 94.6% (inactive).
On the same count and under the same terms, with `COc1ccccc1N1CCN(C(=O)c2ccc3nc(NC(=O)c4ccc(NCCc5ccccc5)c([N+](=O)[O-])c4)sc3c2)CC1` the figure was 91.8% (inactive); with `CN1CCCC1=Nc1ccccc1`, 111% (inactive).
Consider `COc1ccc(/C(=C\c2ccccc2)C(=O)O)cc1OC`, for which the growth is 96% (inactive).
As for `NC(=S)N/N=C(/c1ccccc1)c1ccccc1N`, the growth was 40.1% (inactive).
For `COc1ccc(/C=N/NC(=O)c2cccc3cc[nH]c23)cc1O`, the growth is 36.4% (inactive).
For the compound `Nc1nnc(C(=O)c2cnc3n(c2=O)CCCCC3)s1`, the growth was 110% (inactive).
On to `Nc1nnc2cc(Cl)ccc2n1`, for which the growth is 96.3% (inactive).
Turning to `CC(=O)Nc1ccc(S(=O)(=O)NC2CCCCC2)cc1`, the growth is 103% (inactive).
Turning to `CC1=CC2(C)/C=C(C)/C=C\CC(O)/C=C3/C=CC(=C4C(=O)OC2(CC1C)C4=O)OC3` (stereo unspecified), the growth is -49.1% (active).
`CN1CCN(Cc2ccc(NC(=O)c3cncc(C#Cc4cnccc4C(F)(F)F)c3)cc2C(F)(F)F)CC1`: the growth was 58.3% (inactive).
Regarding `Cc1n[nH]c(C)c1-c1c(C)n[nH]c1C`, the growth was 5.52% (active).
In the case of `CC(N)C(=O)NNc1n[nH]c(=S)n1N` (stereo unspecified), the growth is 98.8% (inactive).
